Laboratory results published in PubChem BioAssay.
The source made the active and inactive calls. Unless noted, the rule behind the calls is not given here.

Legend:
[1] = resazurin metabolic signal in HepG2 cells – cell-based, resazurin fluorescence, 24 h, PK04 Diversity Set, profiling panel (AID 1172); details: HepG2 viability, higher = more signal; note: test concentration not given here
[2] = budding yeast growth changes without added modifier – OD600, strain BY4716, 24 h, basal condition, primary screen (AID 1173); details: S. cerevisiae BY4716 growth, OD600, 24 h; higher = more signal, called active from +8 up or from −8 down
[3] = viability profiling in MM1S myeloma cells – cell-based, resazurin fluorescence, basal, 24 h, PK04 Diversity Set, profiling panel (AID 1174); details: higher = more signal, called active from +8 up or from −8 down;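 note: MM1S multiple myeloma cell line; test concentration not given here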
[4] = target: Dihydroorotate dehydrogenase (quinone), mitochondrial (Plasmodium falciparum (isolate 3D7)) (UniProt Q08210); experiment: inhibition of P. falciparum DHODH – biochemical, C-terminal His tag, absorbance 600 nm, primary screen (AID 1175); details: PfDHODH enzyme, DCIP absorbance 600 nm; higher = more signal, called active from +8 up or from −8 down;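 note: recombinant parasite enzyme with a five histidine tag at its C terminus; test concentration not given here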
Chain of Dihydroorotate dehydrogenase (quinone), mitochondrial (Plasmodium falciparum (isolate 3D7)) (Q08210 whole entry, looked up): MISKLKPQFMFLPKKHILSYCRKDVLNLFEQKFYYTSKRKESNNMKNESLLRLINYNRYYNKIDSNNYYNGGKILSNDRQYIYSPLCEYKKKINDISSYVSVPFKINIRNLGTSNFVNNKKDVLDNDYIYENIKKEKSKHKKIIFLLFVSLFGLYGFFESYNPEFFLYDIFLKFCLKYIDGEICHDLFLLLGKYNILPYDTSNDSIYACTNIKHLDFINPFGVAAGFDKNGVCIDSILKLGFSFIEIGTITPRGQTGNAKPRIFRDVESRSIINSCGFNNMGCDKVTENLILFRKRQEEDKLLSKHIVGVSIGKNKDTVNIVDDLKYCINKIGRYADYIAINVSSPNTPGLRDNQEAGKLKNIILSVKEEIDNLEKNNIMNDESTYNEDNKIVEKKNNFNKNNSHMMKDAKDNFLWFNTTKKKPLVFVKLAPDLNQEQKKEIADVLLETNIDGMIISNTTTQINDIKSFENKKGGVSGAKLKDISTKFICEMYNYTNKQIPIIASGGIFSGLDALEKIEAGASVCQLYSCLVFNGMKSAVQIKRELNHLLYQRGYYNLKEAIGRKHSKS

[5] = inhibition of PAO1 biofilm formation – strain PAO1, LB-PBS medium, absorbance 600 nm, primary screen (AID 1176); note: test concentration not given here; details: P. aeruginosa PAO1 growth/biofilm, A600, 12 h; higher = more signal
[6] = growth modulation of vineyard yeast isolate – strain RM11-1a, OD600, basal, 24 h, primary screen (AID 1177);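 note: cultures grown under basal conditions with no added stressor; test concentration not given here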; details: S. cerevisiae RM11-1a growth, OD600, 24 h; higher = more signal, called active from +8 up or from −8 down
[7] = growth of efflux-deficient E. coli DRC39 – strain DRC39, OD650, 24 h, E. coli filamentation inducers, primary screen (AID 1178);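 note: growth measured as culture turbidity by optical density at 650 nm; test concentration not given here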; details: E. coli DRC39 acrAB, higher = more signal, called active from +8 up or from −8 down
[8] = growth of efflux-deficient E. coli DRC39 – strain DRC39, OD650, 48 h, E. coli filamentation inducers, primary screen (AID 1179);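 note: screen aims at cell division blockers that make cells filament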; details: E. coli DRC39 delta-acrAB growth, higher = more signal, called active from +8 up or from −8 down
[9] = viability profiling in RPMI8226 myeloma cells – cell-based, resazurin fluorescence, basal, 24 h, PK04 Diversity Set, profiling panel (AID 1180); details: higher = more signal;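 note: RPMI8826 multiple myeloma cell line at 5000 cells per well; test concentration not given here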
[10] = target: E3 ubiquitin-protein ligase XIAP (Homo sapiens) (UniProt P98170); experiment: small molecules binding XIAP protein – biophysical, small-molecule microarray, fluorescence 635 nm, primary screen (AID 1181); details: higher = more signal;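 note: score merges 667 nm emission and signal to noise over triplicate slides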
Chain of E3 ubiquitin-protein ligase XIAP (Homo sapiens) (P98170 whole entry, looked up): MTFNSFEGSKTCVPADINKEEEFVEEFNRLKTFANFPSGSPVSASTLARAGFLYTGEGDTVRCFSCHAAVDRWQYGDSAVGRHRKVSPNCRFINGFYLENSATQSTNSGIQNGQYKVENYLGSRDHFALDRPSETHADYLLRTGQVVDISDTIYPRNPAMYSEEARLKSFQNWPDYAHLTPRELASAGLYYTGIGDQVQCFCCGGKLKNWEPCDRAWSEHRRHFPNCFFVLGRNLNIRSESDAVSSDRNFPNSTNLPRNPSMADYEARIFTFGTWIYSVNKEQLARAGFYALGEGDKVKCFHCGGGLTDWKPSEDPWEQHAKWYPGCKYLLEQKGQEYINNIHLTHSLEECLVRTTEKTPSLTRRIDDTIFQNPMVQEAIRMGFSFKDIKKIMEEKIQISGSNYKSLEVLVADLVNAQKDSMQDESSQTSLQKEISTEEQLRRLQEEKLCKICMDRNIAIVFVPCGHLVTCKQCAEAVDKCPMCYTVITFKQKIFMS

Row | Structure (SMILES) | z-score [1] | z-score [2] | z-score [3] | composite z-score [4] | z-score [5] | z-score [6] | z-score [7] | z-score [8] | z-score [9] | composite z-score [10]
1 | CCCC[C@H]1OB(O)C[C@H]2C1=C(COC)C[C@H]1C(=O)N(C)C(=O)[C@H]12 | -0.627 | -1.56 (inactive) | -0.227 (inactive) | -0.682 (inactive) | 0.118 (inactive) | -1.11 (inactive) | -0.748 (inactive) | -0.595 (inactive) | -0.45 | 0.144
2 | CN1C(=O)C2C=CC(C(O)c3ccccc3)N(N(c3ccccc3)c3ccccc3)C2C1=O (stereo not given) | -0.112 | 0.833 (inactive) | -0.728 (inactive) | 0.0002 (inactive) | 0.226 (inactive) | 0.579 (inactive) | -0.854 (inactive) | 0.139 (inactive) | -0.323 | 0.259
3 | COC(=O)[C@@]1(CCS(=O)(=O)c2ccccc2)N=C(c2ccc(OCCCO)cc2)O[C@H]1c1ccccc1CN=[N+]=[N-] | -0.882 | 1.38 (inactive) | -3.13 (inactive) | 0.484 (inactive) | 0.92 (inactive) | 0.642 (inactive) | 0.163 (inactive) | -0.154 (inactive) | -2.55 | 0.316
4 | CCCCCCc1nc(-c2ccc(OC)nc2)cc2c1[Si](C(C)C)(C(C)C)O[C@H]2c1ccccc1 | 0.153 | 0.676 (inactive) | 0.0809 (inactive) | -0.0348 (inactive) | 0.256 (inactive) | 0.056 (inactive) | 0.231 (inactive) | -0.0838 (inactive) | 0.732 | -0.241
5 | CN1C(=O)C2C=CC(C(O)c3ccco3)N(Nc3ccccc3)C2C1=O (stereo not given) | -0.86 | 1.35 (inactive) | -0.944 (inactive) | 1.24 (inactive) | 1.41 (inactive) | 1.61 (inactive) | -0.436 (inactive) | -0.0442 (inactive) | -0.328 | 0.42
6 | CCOC(=O)C[C@H]1[C@H](OC(=O)c2ccc(C(=O)c3ccccc3)cc2)[C@@H](NC(=O)c2ccc3ccccc3c2)c2cc(OCCCO)ccc2N1C(=O)Cc1ccc(OC)cc1 | -0.0265 | -0.291 (inactive) | 0.238 (inactive) | -0.148 (inactive) | -0.382 (inactive) | 0.4 (inactive) | -0.276 (inactive) | 0.471 (inactive) | 0.287 | -0.12
7 | C=CCOC(=O)[C@H]1[C@@H]2C(=O)O[C@@H](c3ccccc3)[C@@H](c3ccccc3)N2[C@@H](c2ccc(OCCOC(=O)[C@H]3C[C@H]4C(=O)N[C@@H](CCCCNC(C)=O)C(=O)N4[C@H]3c3cccc(OCCO)c3)cc2)[C@]12C(=O)Nc1ccccc12 | 0.514 | 0.922 (inactive) | 0.618 (inactive) | 0.592 (inactive) | 3.14 (inactive) | 1.29 (inactive) | 0.561 (inactive) | -0.581 (inactive) | 0.491 | -0.0338
8 | COCCCNC(=O)[C@@]1(C)c2ccccc2C(=O)N(C(C)C)[C@H]1c1ccc(CO)cc1 | -0.104 | 0.836 (inactive) | -0.18 (inactive) | 0.663 (inactive) | 0.208 (inactive) | 1.24 (inactive) | 0.32 (inactive) | -0.279 (inactive) | -0.316 | 0.109
9 | CC(C)N1C(=O)[C@@]2(Cc3ccccc31)c1ccccc1C(=O)N(Cc1ccccc1Cl)[C@H]2c1ccc(CO)cc1 | 1.07 | -1.87 (inactive) | 0.845 (inactive) | -4.26 (inactive) | 0.31 (inactive) | -1.6 (inactive) | 0.344 (inactive) | 0.659 (inactive) | 1.32 | 0.257
10 | C=CC[C@@]1(C(=O)NCCN2CCOCC2)N=C(c2ccc(OCCCO)cc2)O[C@@H]1c1ccccc1N=[N+]=[N-] | -0.1 | -0.0089 (inactive) | -1.05 (inactive) | 1.61 (inactive) | 1.61 (inactive) | 2.17 (inactive) | 0.2 (inactive) | -0.0194 (inactive) | -0.614 | 0.107
11 | C=C(/C(=C/C[C@H](OC(C)=O)c1ccc(CO)o1)c1cc(C(=O)OC)ccc1OC)C(C)C | -0.783 | 0.18 (inactive) | -1.14 (inactive) | -3.65 (inactive) | -0.0342 (inactive) | 0.447 (inactive) | -1.42 (inactive) | -0.94 (inactive) | -1.34 | -0.0807
12 | CC(C)C(CO)N1C(=O)[C@@H]2C3C(=O)OCCC/C=C\[C@H]3OC23C=CCN(CCN2CCOCC2)C(=O)[C@@H]13 (stereo not given in full) | -0.723 | 0.384 (inactive) | -0.686 (inactive) | -3.09 (inactive) | 0.109 (inactive) | -0.0505 (inactive) | 1.01 (inactive) | 0.566 (inactive) | -0.586 | 0.0191
13 | COC(=O)[C@@]1(Cc2ccc(OC)cc2)[C@H]2c3cc(C(=O)N(C)C)n(Cc4ccccn4)c3C[C@H]2CN1C(=O)c1ccccc1 | -0.961 | 1.28 (inactive) | -1.24 (inactive) | 1.02 (inactive) | 0.976 (inactive) | 0.607 (inactive) | -1.13 (inactive) | -0.6 (inactive) | -0.838 | 0.155
14 | C=C(CCCC)C(=O)CC[C@@H](OC(=O)c1ccccc1-c1ccccc1C(=O)O)c1ccc(OCCO)cc1 | -0.268 | -1.78 (inactive) | -0.276 (inactive) | -1.25 (inactive) | 0.956 (inactive) | -0.585 (inactive) | -0.0062 (inactive) | -0.297 (inactive) | 0.692 | -0.182
15 | CC(=O)n1cc(C(O)C2C=CC3C(=O)N(c4ccccc4)C(=O)C3N2Nc2ccc([N+](=O)[O-])cc2)c2ccccc21 (stereo not given) | -0.768 | -0.199 (inactive) | -1.15 (inactive) | 0.835 (inactive) | 1.25 (inactive) | 0.241 (inactive) | -1.34 (inactive) | -0.885 (inactive) | -0.669 | -0.0391
16 | [N-]=[N+]=NCc1ccccc1[C@@H]1OC(c2ccc(OCCCO)cc2)=N[C@]1(Cc1ccccc1)C(N)=O | 0.854 | -2.19 (inactive) | -0.422 (inactive) | -0.717 (inactive) | 0.177 (inactive) | 0.895 (inactive) | 0.671 (inactive) | -0.492 (inactive) | -0.0348 | 0.319
17 | C=CCOC(=O)[C@H]1[C@@H]2C(=O)O[C@@H](c3ccccc3)[C@@H](c3ccccc3)N2[C@@H](c2ccc(OCCOC(=O)[C@@H]3C[C@@H]4C(=O)N[C@@H](CCCCNC(C)=O)C(=O)N4[C@@H]3c3ccc(O)cc3)cc2)[C@]12C(=O)Nc1ccccc12 | -0.707 | 0.857 (inactive) | -0.0524 (inactive) | 0.0572 (inactive) | 1.83 (inactive) | 1.74 (inactive) | -0.605 (inactive) | -1.35 (inactive) | -0.407 | -0.0018
18 | CCCC[C@@H]1C[C@H]1[C@@H](NC(=O)c1cccs1)c1ccc(-c2ccccc2)cc1 | 1.13 | 0.748 (inactive) | 0.921 (inactive) | -1.02 (inactive) | 1.03 (inactive) | 0.822 (inactive) | -0.409 (inactive) | -0.384 (inactive) | 0.661 | 0.416
19 | CC(C)C[C@@H]1NC(=O)[C@H](C(C)C)NC(=O)[C@@]23C(=O)N[C@@H](Cc4ccccc4)C2[C@H](C)[C@@]2(C)O[C@H]2C3/C=C/CC/C=C/CNC1=O (stereo not given in full) | 0.233 | -0.399 (inactive) | -0.0691 (inactive) | -0.313 (inactive) | 0.956 (inactive) | 0.388 (inactive) | 1.04 (inactive) | 0.408 (inactive) | 0.628 | -0.243
20 | COc1cc2c(cc1OC)CN(C(=O)[C@H]1[C@@H]3C(=O)O[C@@H](c4ccccc4)[C@@H](c4ccccc4)N3[C@@H](c3ccc(O)cc3)[C@]13C(=O)Nc1ccc(C#CCCO)cc13)CC2 | -0.29 | 0.966 (inactive) | 0.577 (inactive) | 0.857 (inactive) | 0.393 (inactive) | 1.16 (inactive) | 0.0945 (inactive) | -0.712 (inactive) | 0.756 | -0.249
21 | C[N+](C)(C)CCCCCCNC(=O)[C@@H]1C[C@@H]2C(=O)N[C@@H](Cc3ccccc3)C(=O)N2[C@@H]1c1cccc(OCCO)c1 | 0.844 | -0.393 (inactive) | 0.328 (inactive) | -0.0631 (inactive) | -0.27 (inactive) | 0.153 (inactive) | 1.14 (inactive) | 1.35 (inactive) | 0.755 | 0.0905
22 | CC(C)C(=C=CC[C@@H](O)c1ccc(OCCO)cc1)C[C@@H](O)c1ccccn1 | -0.287 | -0.492 (inactive) | -0.426 (inactive) | -11.9 (active) | 0.85 (inactive) | 0.406 (inactive) | -0.235 (inactive) | -0.0608 (inactive) | -0.538 | 0.273
23 | COCCOC(=O)N1C(=O)[C@@]2(c3cc(C#CCC(C(=O)OC)C(=O)OC)ccc31)[C@H](c1ccccc1OCCO)N1[C@H](c3ccccc3)[C@H](c3ccccc3)OC(=O)[C@H]1[C@@H]2C(=O)N1CCN(c2ncccn2)CC1 | 0.326 | 2.4 (inactive) | 1.04 (inactive) | -0.388 (inactive) | 3.18 (inactive) | 3.19 (inactive) | 0.862 (inactive) | 0.519 (inactive) | -0.83 | -0.0095
24 | CC(C)[Si]1(C(C)C)O[C@@H](c2ccccc2)c2cc(-c3ccc(-c4ccc(Cl)c(Cl)c4)o3)nc(-c3ccccc3)c21 | -0.0945 | -1.38 (inactive) | -0.274 (inactive) | 1.74 (inactive) | 0.574 (inactive) | -0.282 (inactive) | -0.0522 (inactive) | -0.221 (inactive) | -0.406 | -0.202
25 | C=C(COC)/C(=C/C[C@@H](OC(=O)c1ccncc1)c1ccc(CO)o1)c1cc(C(=O)OC)ccc1OC | 0.755 | -0.439 (inactive) | 0.0477 (inactive) | -2.14 (inactive) | 1.03 (inactive) | 0.0707 (inactive) | 1.19 (inactive) | 1.03 (inactive) | 0.515 | 1.7
